Rows were chosen to be rich in hits. Some 15% of all compounds tested hit in one or more screens of this group.
Gal4-VP16 FLuc: inhibits Gal4-VP16 luciferase reporter, ROR gamma counter-screen | Drosophila S2 Gal4-VP16 UAS-luciferase, luminescence, 20 h | Potency, µM (top dose mostly 53.6 µM), without a hit: at the top dose activity, negative = inhibition, hits mostly inhibitors | 310,000 compounds, 3.5% hits;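 also: Gal4-VP16 expression switched on by copper sulfate through the metallothionein promoter; nearly all actives have a fitted effect of over 50% in size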
TDP1 cell CPT: DT40-hTDP1 cell growth loss with CPT. chicken DT40 Tdp1-/-;hTDP1 cells + 20 nM CPT, ATP luminescence, 48 h. Potency, µM (highest dose often 46.2 µM), for inactives: at the highest dose activity change, negative = growth inhibition, most hits filed as inhibitors. 420,000 compounds, 12% hits. AID 686979; also: nearly all actives have a fitted effect of over 55% in size
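Chicken DT40 Tdp1-/- cells stably complemented with human TDP1 were seeded at 400 cells/well in medium containing 20 nM camptothecin, exposed to pin-transferred compounds, and grown at 37 °C for at least 48 hr. Viability was read as ATP luminescence.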
12-LOX inh: inhibitors of human 12S-lipoxygenase ALOX12. Potency, µM (highest dose often 108 µM), for the others: at the highest dose activity change, negative = inhibition, most hits filed as inhibitors. purified 12hLO, xylenol orange hydroperoxide absorbance. AID 1671190. P18054. 580,000 compounds, 1.1% hits
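Purified human 12hLO (150 nM final) in 25 mM Hepes, 0.01% Triton X-100, pH 7.0 was preincubated 15 min at room temperature with compound. Then 40 uM arachidonic acid was added, 30 min. Hydroperoxide was read by Fe-XO absorbance ratio 573/405 nm.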
DT40 TDP1 no CPT: qHTS for Inhibitors of human tyrosyl-DNA phosphodiesterase 1 (TDP1): qHTS in cells in absence of CPT. DT40 Tdp1-/- hTDP1 cells, no CPT, ATP luminescence, 48 h. Potency, µM (top dose mostly 46.2 µM), without a hit: at the highest dose activity change, negative = growth inhibition, most hits filed as inhibitors. 420,000 compounds, 15% hits. AID 686978, 2013; also: nearly all actives have a fitted effect of over 55% in size
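DT40 Tdp1-/-;hTDP1 cells, no CPT (DMSO vehicle only), 400 cells/well; compounds pin-transferred; ≥48 hr, 37 °C; CellTiter-Glo 30 min RT dark, luminescence read.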
ELG1 repair inh: ELG1-dependent DNA repair inhibition | HEK293T ELG1-luciferase reporter, luminescence, 16 h; DNA damage induced by 5-fluorouridine | Potency, µM (titrated, usually from 46.1 µM), for inactives: top-dose activity change, negative = inhibition, actives largely listed as inhibitors | 330,000 compounds, 2.3% hits; also: nearly all actives have a fitted effect of over 55% in size
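Reporter activity after DNA damage by 5-fluorouridine is monitored. Compound-treated cells incubate 16 hr at 37 °C, then ONE-Glo is added for 30 min before luminescence reading.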
RORgamma inh: ROR gamma (mouse) transcription inhibition; 310,000 compounds, 5.4% hits; Potency, µM (top dose mostly 53.6 µM), for inactives: at the top dose activity change, negative = inhibition, hits mostly inhibitors; Drosophila S2 Gal4-RORgamma UAS-luciferase reporter, 20 h; P51450; also: nearly all actives have a fitted effect of over 60% in size
Target sequence (P51450 whole entry, looked up, the tested form may be a part): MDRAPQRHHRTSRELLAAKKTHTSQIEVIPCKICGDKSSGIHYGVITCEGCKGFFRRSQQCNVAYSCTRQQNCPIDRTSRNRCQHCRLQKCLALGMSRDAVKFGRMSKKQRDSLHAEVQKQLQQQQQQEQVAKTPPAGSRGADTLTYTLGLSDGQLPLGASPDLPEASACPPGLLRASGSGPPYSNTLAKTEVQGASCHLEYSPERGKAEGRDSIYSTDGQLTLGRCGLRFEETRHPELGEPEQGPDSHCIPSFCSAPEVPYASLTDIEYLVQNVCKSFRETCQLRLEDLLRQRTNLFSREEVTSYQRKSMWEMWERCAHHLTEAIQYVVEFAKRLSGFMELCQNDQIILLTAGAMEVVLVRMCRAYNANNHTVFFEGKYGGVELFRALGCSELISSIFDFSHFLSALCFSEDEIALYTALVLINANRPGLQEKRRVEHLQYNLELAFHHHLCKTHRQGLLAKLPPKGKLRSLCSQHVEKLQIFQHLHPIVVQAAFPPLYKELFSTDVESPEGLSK
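In this cell-based reporter format, copper sulfate (700 uM final) drives Gal4–ROR gamma fusion expression from a metallothionein promoter in Drosophila Schneider cells; compounds preincubated 1 hr, reporter read after 20 hr at ambient temperature.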
* hit, by the source's call; [ ] = remark or other dose. Calls follow the shape of the dose curve; as a rule, active = well fitted curve in the direction sought with a large enough effect; inconclusive = small, poorly fitted or top-dose-only effect, or another doubt; inactive = no such curve, though single readings can be large; an effect the other way counts as inactive or inconclusive. % is scaled to controls: 0 for no effect and ±100 for the full control effect; potency is read from the fitted curve at half-maximal effect.

`COc1ccc(C(=O)N(C)C2CCCc3ccccc32)cc1OC1CCN(C(C)C)CC1` (centres undefined) gave Gal4-VP16 FLuc 4.6%, TDP1 cell CPT 20.6µM*, 12-LOX inh -0.6%, DT40 TDP1 no CPT inconclusive, ELG1 repair inh -4.3% and RORgamma inh -0.1%.
For O=C(Nc1cccc(S(=O)(=O)N2CCOCC2)c1)c1ccc(Cl)c([N+](=O)[O-])c1 the results were Gal4-VP16 FLuc inconclusive, TDP1 cell CPT inconclusive, 12-LOX inh -15.5%, DT40 TDP1 no CPT inconclusive, ELG1 repair inh 5.8% and RORgamma inh inconclusive.
For O=C(NCCn1c(C(F)(F)F)nc2ccccc21)[C@H]1CCCN1c1nc(CN2CCCCC2)cs1 the results were Gal4-VP16 FLuc -12.6%, TDP1 cell CPT -8.5%, 12-LOX inh 10.8%, DT40 TDP1 no CPT 4.8%, ELG1 repair inh 21.1% and RORgamma inh -16.9%.
Cc1cc(C(=O)N2C[C@@H](COCC3CC3)[C@H](c3ccccn3)C2)ccn1 was read as 12-LOX inh 80.1%.
Screening N#CCCN(C(=O)Nc1ccccc1)C1CCCCC1 returned TDP1 cell CPT 1.6%, 12-LOX inh -2.1% and DT40 TDP1 no CPT 2.9%.
Screening Cc1ccc(S(=O)(=O)N2c3cc(C)ccc3OCC2C(C)(C)C)cc1 (centres undefined) returned Gal4-VP16 FLuc -19.0%, TDP1 cell CPT inconclusive, 12-LOX inh 0.0%, DT40 TDP1 no CPT inconclusive, ELG1 repair inh -5.8% and RORgamma inh 44.6%.
`NC(=S)N/N=C/c1cn(CCC(=O)O)nc1-c1cccc(Br)c1` gave Gal4-VP16 FLuc -4.8%, TDP1 cell CPT 10.4%, 12-LOX inh inconclusive, DT40 TDP1 no CPT 2.2%, ELG1 repair inh 0.4% and RORgamma inh inconclusive.
Screening COc1ccc(CCC(=O)NNC(=O)c2ccc(F)cc2)cc1 returned Gal4-VP16 FLuc -9.0%, TDP1 cell CPT -2.7%, 12-LOX inh -7.9%, DT40 TDP1 no CPT 10.7%, ELG1 repair inh inconclusive and RORgamma inh -15.1%.
`CC(=O)Nc1n[nH]c(=S)s1` gave TDP1 cell CPT inconclusive, 12-LOX inh -22.1% and DT40 TDP1 no CPT -32.0%.
C#CCN1CCC(C(=O)NCCNC(=O)C2CC2)CC1 was read as 12-LOX inh -37.0%.
CC(=O)c1c(C)[nH]c(C(=O)COC(=O)CN2C(=O)C3CCCCC3C2=O)c1C (centres undefined) was read as TDP1 cell CPT inconclusive, 12-LOX inh -2.1%, DT40 TDP1 no CPT 0.2% and ELG1 repair inh inconclusive.
`CCCc1nnc2sc(-c3c[nH]c4ccccc34)nn12` gave 12-LOX inh 5.8%.
For CCCCCn1c(Sc2ncccn2)nc2c1c(=O)[nH]c(=O)n2C the results were Gal4-VP16 FLuc 14.2%, TDP1 cell CPT -4.0%, 12-LOX inh 0.0%, DT40 TDP1 no CPT inconclusive, ELG1 repair inh -8.3% and RORgamma inh -23.6%.
N#C/C(C(=O)Nc1ccc(Cl)cc1)=C(/S)Nc1ccccc1 was read as Gal4-VP16 FLuc inconclusive, TDP1 cell CPT 14.6µM*, 12-LOX inh 1.78µM*, DT40 TDP1 no CPT 11.6µM*, ELG1 repair inh -11.9% and RORgamma inh inconclusive.
O=C1NC2(CCN(C(=O)c3ccccc3F)C2)Oc2ccccc21 (centres undefined) was read as 12-LOX inh 73.9%[176 µM].
`O=C(N/N=C/c1cc(Br)cc(Cl)c1O)c1ccc2c(c1)OCO2` gave TDP1 cell CPT 0.82µM*, 12-LOX inh 22.4µM* and DT40 TDP1 no CPT 1.03µM*.
For O=C(N/N=C/c1ccc2c(c1)OCO2)c1ccc2ccccc2n1 the results were Gal4-VP16 FLuc -1.9%, TDP1 cell CPT -6.6%, 12-LOX inh -9.3%, DT40 TDP1 no CPT -23.1%, ELG1 repair inh inconclusive and RORgamma inh 0.3%.
For Cc1nc(-c2cccc(S(=O)(=O)N3CCC(C(=O)NCc4ccccc4Cl)CC3)c2)no1 the results were TDP1 cell CPT 18.4µM*, 12-LOX inh 0.1% and DT40 TDP1 no CPT -88.5%.
Screening CCCCCCCNC1=CC(=O)CC(c2ccccc2)C1 (centres undefined) returned Gal4-VP16 FLuc inconclusive, TDP1 cell CPT 6.51µM*, 12-LOX inh -7.3%, DT40 TDP1 no CPT 5.8µM*, ELG1 repair inh -5.9% and RORgamma inh inconclusive.
`N#Cc1ccnc(-c2nnc3ccc(NC4CC4)nn23)c1` gave 12-LOX inh -2.6%[176 µM].
`O=S(=O)(NCCc1nnc2ccc(SCc3ccccc3Cl)nn12)c1ccccc1` gave TDP1 cell CPT 16.4µM*, 12-LOX inh -17.6% and DT40 TDP1 no CPT 23.1µM*.
For CNC(=O)OCc1nc(SSC(C)(C)C)n(C)c1COC(=O)NC the results were TDP1 cell CPT 2.06µM*, 12-LOX inh 5.3% and DT40 TDP1 no CPT 2.06µM*.
Screening Cc1noc(C)c1-c1ccc(C(=O)Nc2ccc(C(C)C)cc2)c2occc12 returned TDP1 cell CPT 11.6µM*, 12-LOX inh -2.3% and DT40 TDP1 no CPT 10.3µM*.
CC(C)(C)[C@H]1COC(=O)[C@H](NC(=O)OCC2c3ccccc3-c3ccccc32)C/C=C\C[C@@H](CC(=O)N(CCO)Cc2ccccc2)C(=O)N1 was read as TDP1 cell CPT 9.2µM*, 12-LOX inh inconclusive, DT40 TDP1 no CPT 23.1µM* and ELG1 repair inh 10.3µM*.
`COCCn1cc(CN(C)CCc2c(C)noc2C)ccc1=O` gave 12-LOX inh 69.1%.
For CN(C)CCCCSC(=N)N the results were Gal4-VP16 FLuc 0.1%, TDP1 cell CPT 1.2%, 12-LOX inh 1.6%, DT40 TDP1 no CPT -25.6% and RORgamma inh 11.2%.
For CCOc1ccccc1C1C(C(=O)Nc2ccccc2)=C(C)Nc2nc(SCC(=O)c3ccc(C)cc3)nn21 (centres undefined) the results were TDP1 cell CPT 7.31µM*, 12-LOX inh inconclusive and DT40 TDP1 no CPT 9.2µM*.
`O=C1C(N2CCN(S(=O)(=O)Cc3cccc(Cl)c3)CC2)CCN1Cc1cccnc1` (centres undefined) gave 12-LOX inh 29.2%.
For CC1Cc2ccccc2N1C(=O)CSc1nnc(-c2ccccc2)c(-c2ccccc2)n1 (centres undefined) the results were Gal4-VP16 FLuc -3.3%, TDP1 cell CPT 20.6µM*, 12-LOX inh 0.5%, DT40 TDP1 no CPT inconclusive, ELG1 repair inh inconclusive and RORgamma inh 4.0%.
`Cc1cc(Cl)ccc1OCC(O)CNCCc1ccc(S(N)(=O)=O)cc1` (centres undefined) gave Gal4-VP16 FLuc -6.1%, TDP1 cell CPT inconclusive, 12-LOX inh 0.0%, DT40 TDP1 no CPT 14.6µM*, ELG1 repair inh -11.6% and RORgamma inh -8.5%.
